Bioassay records from PubChem.
Hits are enriched below; roughly 19% of the tested compounds scored in any of these assays.
TDP1 cell noCPT: qHTS for Inhibitors of human tyrosyl-DNA phosphodiesterase 1 (TDP1): qHTS in cells in absence of CPT; Potency, µM (top dose mostly 46.2 µM), without a hit: at the top dose activity change, negative = growth inhibition, usual class: inhibitors; 420,000 compounds, 15% hits; AID 686978, 2013; DT40 Tdp1-/- hTDP1 cells, no CPT, ATP luminescence, 48 h; note: nearly all actives have a fitted effect of over 55% in size
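Chicken DT40 Tdp1-/- cells stably complemented with human TDP1 were seeded at 400 cells/well with DMSO in place of 20 nM camptothecin. After compound pinning, cells grew at least 48 hr at 37 °C; viability read by CellTiter-Glo luminescence.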
HT1080NT lethal: kills 2HG-producing HT-1080-NT fibrosarcoma cells; 360,000 compounds, 1.6% hits; Potency, µM (top dose mostly 46.1 µM), inactives show at the highest dose activity, negative = less viability, usual class: cytotoxic; AID 686970; HT-1080-NT fibrosarcoma viability, CellTiter-Glo ATP luminescence, 48 h;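 note: NT is the 2HG producing partner of a matched IDH1 knockdown line; 0% = DMSO-treated cells and -100% = media-only wells without cells; nearly all actives have a fitted effect of over 55% in size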
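HT-1080-NT fibrosarcoma cells (2HG-overproducing), 750 cells/well in RPMI with 5% FBS, dosed after 2 h and incubated 48 h at 37C. CellTiter-Glo luminescence normalized to DMSO and no-cell wells; concentration-response curves fitted and classed.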
DT40 TDP1 CPT: growth inhibition of DT40 Tdp1-/-;hTDP1 cells with camptothecin (screen for TDP1 inhibitors) | chicken DT40 Tdp1-/-;hTDP1 cells + 20 nM CPT, ATP luminescence, 48 h | Potency, µM (top dose mostly 46.2 µM), for inactives: top-dose activity change, negative = growth inhibition, hits mostly inhibitors | 420,000 compounds, 12% hits; note: nearly all actives have a fitted effect of over 55% in size
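Chicken DT40 Tdp1-/- cells stably complemented with human TDP1 were seeded at 400 cells/well in medium containing 20 nM camptothecin, exposed to pin-transferred compounds, and grown at 37 °C for at least 48 hr. Viability was read as ATP luminescence.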
HT1080 IDH1KD tx: toxicity to HT-1080 IDH1 knockdown cells (counter line) | AID 686971 | 360,000 compounds, 2% hits | HT-1080 IDH1 knockdown viability, ATP luminescence, 48 h | Potency, µM (doses to about 46.1 µM), for inactives: at the top dose activity, negative = toxicity, usual class: cytotoxic;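 note: 0% = DMSO wells and -100% = cell-free medium wells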
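Assay cells: HT-1080 with IDH1 knockdown, 750 per well, RPMI/5% FBS. Exposure: 48 h at 37 °C following 2 h pre-incubation. Read: CellTiter-Glo luminescence; fitted concentration-response, curve class assigned.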
KB-3-1 tox: kills parental KB-3-1 adenocarcinoma cells | KB-3-1 viability, CellTiter-Glo ATP luminescence, 72 h | Potency, µM (top dose mostly 46.1 µM), usual class: cytotoxic | 400,000 compounds, 1.4% hits | AID 1347075; note: nearly all actives have a fitted effect of over 60% in size
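Here the drug-naive KB-3-1 line serves as comparator for MDR sub-line selectivity; cells received compound titrations, 72 h at 37 °C, then CellTiter-Glo readout.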
KB-V1 MDR tox: kills drug-selected multidrug resistant KB-V1 cells; KB-V1 MDR cells viability, CellTiter-Glo, 72 h; Potency, µM (series often up to 46.1 µM), most hits filed as cytotoxic; 400,000 compounds, 3.4% hits; AID 1347076; note: nearly all actives have a fitted effect of over 60% in size
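Cytotoxicity via CellTiter-Glo luminescence after 72 h compound exposure at 37 degrees C. Cells: drug-selected KB-V1 line, DMEM phenol-red free plus 10% FBS. Compounds tested at multiple concentrations; normalized data fitted to concentration-effect curves.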
Active calls of the source: *; i = inactive; u = inconclusive; x = not tested or not shown. Calls come from the whole dose curve; as a rule, active = well fitted curve in the direction sought with a large enough effect; inconclusive = small, poorly fitted or top-dose-only effect, or another doubt; inactive = no such curve, though single readings can be large; an effect the other way counts as inactive or inconclusive. Unless noted, % is set by controls: 0 for no effect and ±100 for the full control effect; potency is the fitted concentration of half-maximal effect.

SMILES	TDP1 cell noCPT	HT1080NT lethal	DT40 TDP1 CPT	HT1080 IDH1KD tx	KB-3-1 tox	KB-V1 MDR tox
Cc1ccc(NC(=O)c2ccc(OCC3CCCO3)cc2)cc1 (configuration not stated)	u	2%	u	7%	i	21µM*
Cc1cc(C)c(NC(=O)C2CCN(C(=O)N3CCOc4ccccc43)CC2)c(C)c1	u	x	u	x	i	i
Cn1c(CC(=O)NNC(=O)c2ccccc2[N+](=O)[O-])nc2ccccc21	-7%	0%	9%	12%	i	i
COc1ccccc1OCCOc1ccc(/C=C2\C(=N)N3N=C(S(C)(=O)=O)SC3=NC2=O)cc1	23µM*	-8%	u	0%	i	i
CCOc1ccc(NC(=O)COC(=O)C2COc3ccccc3O2)cc1 (configuration not stated)	-6%	2%	-30%	6%	i	i
CCC(C)NC(=O)Cn1c(=O)n(CC2CCC(C(=O)NC)CC2)c(=O)c2sccc21 (configuration not stated)	-10%	x	0%	x	i	u
Cn1c(=O)c2c(-c3ccc(Cl)cc3)ccnc2n(C)c1=O	u	x	-11%	x	i	i
COc1ccc(-n2sc3ccc(F)cc3c2=O)cc1	2.6µM*	u	2.6µM*	u	u	u
CCCCNC(=O)c1ccc2c(=O)n(-c3ccccc3)c(=O)[nH]c2c1	3%	x	-24%	x	u	u
CCc1nnc(NC(=O)CSc2nnc(C3CCCCC3)n2-c2cccc(Cl)c2)s1	u	3%	-29%	4%	i	4.1µM*
CCOc1ccc(S(=O)(=O)NCCc2c(C)[nH]c3c(Cl)cccc23)cc1C	u	x	23µM*	x	i	i
Cc1nn(Cc2ccc(Cl)cc2)c(C)c1NC(=O)CCCn1nc(C)c([N+](=O)[O-])c1C	u	-1%	-18%	-3%	i	u
O=C(Nc1nnc(N2CCCCCC2)s1)Nc1ccccc1C(F)(F)F	-30%	x	-5%	x	x	x
O=C(NCc1nnc(SCC(=O)N2CCOCC2)o1)c1ccccc1	2%	-1%	-26%	-1%	i	i
O=C(Nc1ccccc1)c1ccc(NCc2cccnc2)c(S(=O)(=O)N2CCOCC2)c1	15µM*	3%	-21%	0%	i	i
COc1ccc(N2CCN(C(=O)CCS(=O)(=O)c3ccc4c(c3)NC(=O)CO4)CC2)cc1	16µM*	1%	u	-8%	i	u
